Source: paper PMC4336329 (PLoS ONE, 2015)
In all, about 310,000 compounds went through this assay and about 14,000 (4.5%) showed an effect of 50% or more. The effect is printed as a negative number. The full list was thinned out, with strong results kept by preference.
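Further: peak tail current of the secondary pulse compared with the same well before compound.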

What follows are compounds tested against human ether-à-go-go-related gene (hERG) potassium channel (human, UniProt Q12809) (assay: primary screen, population patch clamp on CHO cells stably expressing hERG; higher = less effect of the substance).
Sequence of human ether-à-go-go-related gene (hERG) potassium channel (Q12809 whole entry, looked up): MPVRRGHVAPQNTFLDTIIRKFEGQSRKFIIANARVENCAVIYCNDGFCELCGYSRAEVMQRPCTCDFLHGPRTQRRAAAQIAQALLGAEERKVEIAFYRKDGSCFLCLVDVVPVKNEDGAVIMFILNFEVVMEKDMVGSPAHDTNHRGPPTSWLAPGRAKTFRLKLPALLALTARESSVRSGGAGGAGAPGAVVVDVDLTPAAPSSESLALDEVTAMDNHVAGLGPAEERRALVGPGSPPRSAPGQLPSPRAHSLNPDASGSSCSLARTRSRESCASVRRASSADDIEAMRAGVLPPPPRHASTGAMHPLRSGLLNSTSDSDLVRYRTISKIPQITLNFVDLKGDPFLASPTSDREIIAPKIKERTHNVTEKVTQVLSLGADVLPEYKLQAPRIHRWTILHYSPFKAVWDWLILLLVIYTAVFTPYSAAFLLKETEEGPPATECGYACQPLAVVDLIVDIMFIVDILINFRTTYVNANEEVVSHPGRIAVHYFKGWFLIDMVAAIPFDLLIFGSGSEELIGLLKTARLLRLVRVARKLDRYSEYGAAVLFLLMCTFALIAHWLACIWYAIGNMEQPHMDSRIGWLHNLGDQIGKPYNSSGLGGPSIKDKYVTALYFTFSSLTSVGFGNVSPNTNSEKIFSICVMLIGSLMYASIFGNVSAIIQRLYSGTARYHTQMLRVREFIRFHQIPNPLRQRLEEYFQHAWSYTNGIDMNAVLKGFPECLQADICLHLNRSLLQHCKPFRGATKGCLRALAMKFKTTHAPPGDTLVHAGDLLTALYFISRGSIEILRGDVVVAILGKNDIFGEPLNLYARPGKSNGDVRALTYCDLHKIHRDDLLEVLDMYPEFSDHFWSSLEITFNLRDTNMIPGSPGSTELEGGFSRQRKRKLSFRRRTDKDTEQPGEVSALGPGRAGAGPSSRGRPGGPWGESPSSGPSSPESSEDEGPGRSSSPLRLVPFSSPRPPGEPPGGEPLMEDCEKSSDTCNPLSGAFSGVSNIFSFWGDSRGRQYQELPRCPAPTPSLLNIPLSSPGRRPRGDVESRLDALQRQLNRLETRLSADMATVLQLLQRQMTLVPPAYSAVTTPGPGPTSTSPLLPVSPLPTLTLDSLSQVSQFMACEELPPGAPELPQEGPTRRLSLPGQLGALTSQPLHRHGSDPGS
With `Cc1cccc2cc(/C=N/NC(=O)c3ccccc3O)c(Cl)nc12` the “hERG current change (%, negative = inhibition) at 10uM” value was -2.17%. `CCOC(=O)c1c(C)c(C(=O)NCCN2CCOCC2)c(C)n1C` was tested, and the “hERG current change (%, negative = inhibition) at 10uM” value was 15.1%. For `Cc1cccc(Cn2c(CN3CCN(Cc4ccccc4)CC3)nc3c2c(=O)[nH]c(=O)n3C)c1`, the “hERG current change (%, negative = inhibition) at 10uM” value was -64.9%. With `Cc1ccc(C)c(S(=O)(=O)N2CCN(CC(=O)NC(=O)NCc3ccco3)CC2)c1` the “hERG current change (%, negative = inhibition) at 10uM” value was -24.5%. `CCN(CCCNC(=O)CC(C(=O)N1CCc2ccccc21)n1ccnc1)c1cccc(C)c1` (stereo not drawn) was tested, and the “hERG current change (%, negative = inhibition) at 10uM” value was -65%. In the case of `Cc1cccc(NC(=O)c2ccc(Cl)c(S(=O)(=O)N3CCCCCC3)c2)n1`, the “hERG current change (%, negative = inhibition) at 10uM” value is reported as -25.1%. `COc1ccc(OC)c(-c2nc(C(=O)NC3CCN(Cc4ccccc4)CC3)cc3c2[nH]c2ccccc23)c1` was tested, and the “hERG current change (%, negative = inhibition) at 10uM” value was -43.5%. In the case of `O=C(O)c1ccc(N/N=C/c2ccc(OC(=O)c3cccc(Cl)c3)cc2)cc1`, the “hERG current change (%, negative = inhibition) at 10uM” value is reported as -9.22%. In the case of `COc1ccc(CN2CCC(n3nccc3NC(=O)C3CCCC3)CC2)c(OC)c1`, the “hERG current change (%, negative = inhibition) at 10uM” value is reported as -73.2%. In the case of `O=C(COc1ccc(Cl)cc1)N1CCCCC1`, the “hERG current change (%, negative = inhibition) at 10uM” value is reported as -5.82%. With `CCN1CCN(S(=O)(=O)c2ccc(Cl)c(C(=O)N(C)Cc3ccc(Cl)cc3Cl)c2)CC1` the “hERG current change (%, negative = inhibition) at 10uM” value was -9.34%. For `COc1ccc(OCC(O)CN(C2CCCCC2)C2CCCCC2)cc1.Cl` (stereo not drawn), the “hERG current change (%, negative = inhibition) at 10uM” value was -59.5%. With `CCOc1ccc(N2CC(C(=O)N3CC(C)OC(C)C3)CC2=O)cc1` (stereo not drawn) the “hERG current change (%, negative = inhibition) at 10uM” value was 20%. `Oc1ccc(N=Nc2n[nH]c(-c3ccccc3)n2)cc1` was tested, and the “hERG current change (%, negative = inhibition) at 10uM” value was 9.94%. For `Cc1ccc(-c2nn(CC(=O)NN3CCOCC3)c(=O)c3ccccc23)cc1`, the “hERG current change (%, negative = inhibition) at 10uM” value was -1.66%. With `CCc1ccc(CNC(=O)c2ccc(NC(=O)C3=CSCCO3)cc2)cc1` the “hERG current change (%, negative = inhibition) at 10uM” value was -23%. `CCSc1nn2c(=O)c3ccccc3nc2s1` was tested, and the “hERG current change (%, negative = inhibition) at 10uM” value was -13.2%. `Cc1ccc(C)c(S(=O)(=O)N2CCN(C(=O)C3CCN(C(=O)c4ccc(F)cc4)CC3)CC2)c1` was tested, and the “hERG current change (%, negative = inhibition) at 10uM” value was -30.6%. `CC1CCc2c(sc(NC(=O)c3ccccc3C(=O)O)c2C#N)C1` (stereo not drawn) was tested, and the “hERG current change (%, negative = inhibition) at 10uM” value was -0.906%. In the case of `CCSc1nnc(NC(=O)CSc2nccn2-c2cc(C)cc(C)c2)s1`, the “hERG current change (%, negative = inhibition) at 10uM” value is reported as -2.92%. `CC(=O)Nc1nc(C)c(Oc2ccc(Cl)cc2Cl)c(=O)[nH]1` was tested, and the “hERG current change (%, negative = inhibition) at 10uM” value was 10.5%. For `O=C(c1cc(COc2ccc(F)c(F)c2)on1)N1CCOCC1`, the “hERG current change (%, negative = inhibition) at 10uM” value was 5.02%. For `C=CCn1c(SCn2nnc3ccccc3c2=O)nnc1-c1ccc(Br)cc1`, the “hERG current change (%, negative = inhibition) at 10uM” value was -62.7%. In the case of `CCCCN(CC)S(=O)(=O)c1ccc(C(=O)Nc2nnc(-c3cccs3)o2)cc1`, the “hERG current change (%, negative = inhibition) at 10uM” value is reported as -8.71%. With `CCN1CCN(c2ccc(N3CCN(S(=O)(=O)c4cc([N+](=O)[O-])ccc4C)CC3)nn2)CC1` the “hERG current change (%, negative = inhibition) at 10uM” value was -54.4%. `CCOc1ccc(NC(=O)c2ccc(NC(=O)c3ccc(CN4CCOCC4)cc3)cc2)cc1` was tested, and the “hERG current change (%, negative = inhibition) at 10uM” value was 9.33%. With `COc1ccc(C(=O)CCc2ccc(OC)c(OC)c2)cc1` the “hERG current change (%, negative = inhibition) at 10uM” value was -10.3%. In the case of `CN(CC(=O)Nc1ccc(F)c(F)c1F)C(=O)c1ccc(=O)[nH]c1`, the “hERG current change (%, negative = inhibition) at 10uM” value is reported as 0.382%. With `Cl.O=C(OCCN1CCCCC1)c1cccc(Cl)c1` the “hERG current change (%, negative = inhibition) at 10uM” value was -30.6%. In the case of `Fc1ccccc1NC(=S)NNc1ncc(C(F)(F)F)cc1Cl`, the “hERG current change (%, negative = inhibition) at 10uM” value is reported as 21.2%. `O=C(CSc1nnc(CNC(=O)c2ccco2)o1)c1ccccc1` was tested, and the “hERG current change (%, negative = inhibition) at 10uM” value was 4.14%. For `O=C1c2ccccc2-c2c1cccc2C(=O)N1CCN(C(=O)c2ccco2)CC1`, the “hERG current change (%, negative = inhibition) at 10uM” value was -71.1%. For `Clc1ccc(-c2nnc(NCCN3CCCC3)c3ccccc23)cc1`, the “hERG current change (%, negative = inhibition) at 10uM” value was -71.3%. With `Cc1ccc(-c2nn(C)c(=O)c3ccccc23)cc1CN1CCOCC1` the “hERG current change (%, negative = inhibition) at 10uM” value was -1.21%. In the case of `COCc1ccc(CN2CCCC(CCC(=O)NCc3cccc(OC)c3)C2)o1` (stereo not drawn), the “hERG current change (%, negative = inhibition) at 10uM” value is reported as -23.5%. For `CN(C)S(=O)(=O)c1cccc(-c2nn(-c3ccccc3)cc2/C=C2\SC(=S)NC2=O)c1`, the “hERG current change (%, negative = inhibition) at 10uM” value was 20.1%.
